From paper PMC11006913

Key:
Experiment in all cases: PBM; 200 nM protein, PBS
Conditions in all cases: dsDNA, one strand shown
NKX3-2 [1] = molecular target: NKX3-2 (Homo sapiens, UniProt P78367 192-278, P234S)
NKX3-2 [2] = molecular target: NKX3-2 (Homo sapiens, UniProt P78367 192-278)
HOXB6 = HOXB6 (Homo sapiens, UniProt P17509 132-218)
NKX2-5 = NKX2-5 (Homo sapiens, UniProt P52952 125-210)
PRRX1 = PRRX1 (Homo sapiens, UniProt P54821 80-166)
CRX = CRX (Homo sapiens, UniProt O43186 26-111, R41L)
Chain of CRX (O43186 26-111 R41L): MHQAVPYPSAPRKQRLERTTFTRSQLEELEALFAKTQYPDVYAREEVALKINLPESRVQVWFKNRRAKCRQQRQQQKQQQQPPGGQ

HOXA2 = HOXA2 (Homo sapiens, UniProt O43364 129-215)
Chain of HOXA2 (O43364 129-215): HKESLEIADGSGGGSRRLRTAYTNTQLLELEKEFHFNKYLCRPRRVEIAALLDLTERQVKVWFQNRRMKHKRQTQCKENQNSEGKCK

HOXA4 = HOXA4 (Homo sapiens, UniProt Q00056 201-287, W262F)
Chain of HOXA4 (Q00056 201-287 W262F): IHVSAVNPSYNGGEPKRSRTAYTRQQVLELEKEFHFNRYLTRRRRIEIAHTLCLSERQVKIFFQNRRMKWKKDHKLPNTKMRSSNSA

ALX1 = ALX1 (Homo sapiens, UniProt Q15699 118-204)
Chain of ALX1 (Q15699 118-204): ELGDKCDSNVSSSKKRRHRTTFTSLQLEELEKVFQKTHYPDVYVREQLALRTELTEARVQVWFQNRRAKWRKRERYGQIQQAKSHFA

ALX3 = ALX3 (Homo sapiens, UniProt O95076 139-225, N203S)
Chain of ALX3 (O95076 139-225 N203S): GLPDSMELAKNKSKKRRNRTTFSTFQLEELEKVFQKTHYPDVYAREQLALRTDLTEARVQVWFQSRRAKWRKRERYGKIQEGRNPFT

Chain of HOXB6 (P17509 132-218): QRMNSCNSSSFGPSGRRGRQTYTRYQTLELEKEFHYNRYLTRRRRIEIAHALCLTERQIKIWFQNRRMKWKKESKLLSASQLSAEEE
Chain of NKX3-2 (Homo sapiens, UniProt P78367 192-278, P234S) (P78367 192-278 P234S): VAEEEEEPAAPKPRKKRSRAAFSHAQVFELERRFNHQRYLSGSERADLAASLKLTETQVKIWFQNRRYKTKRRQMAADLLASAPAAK
Chain of PRRX1 (P54821 80-166): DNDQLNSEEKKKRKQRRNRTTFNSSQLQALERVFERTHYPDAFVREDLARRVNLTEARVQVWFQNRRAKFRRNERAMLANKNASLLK
Chain of NKX3-2 (Homo sapiens, UniProt P78367 192-278) (P78367 192-278): as the sequence (P78367 192-278 P234S) above, with S43P counted along it
Chain of NKX2-5 (P52952 125-210): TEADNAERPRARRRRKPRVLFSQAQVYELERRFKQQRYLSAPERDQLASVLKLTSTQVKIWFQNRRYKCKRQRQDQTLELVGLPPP

CGGTTACC
binding signal (NKX3-2 [1]): 10.6 upbm affinity estimate (log intensity, higher = more binding, comparable within an allelic series)
binding signal (NKX3-2 [2]): 10.5 upbm affinity estimate (log intensity, higher = more binding, comparable within an allelic series)

CCACTTCC
binding signal (NKX3-2 [1]): 12.6 upbm affinity estimate (log intensity, higher = more binding, comparable within an allelic series)
binding signal (NKX3-2 [2]): 12.7 upbm affinity estimate (log intensity, higher = more binding, comparable within an allelic series)

AGAGGGCA
binding signal (NKX3-2 [1]): 11.8 upbm affinity estimate (log intensity, higher = more binding, comparable within an allelic series)
binding signal (NKX3-2 [2]): 11.8 upbm affinity estimate (log intensity, higher = more binding, comparable within an allelic series)

ATATGAGG
binding signal (NKX3-2 [1]): 11.6 upbm affinity estimate (log intensity, higher = more binding, comparable within an allelic series)
binding signal (NKX3-2 [2]): 11.6 upbm affinity estimate (log intensity, higher = more binding, comparable within an allelic series)

CTGCCGCA
binding signal (NKX3-2 [1]): 10.7 upbm affinity estimate (log intensity, higher = more binding, comparable within an allelic series)
binding signal (NKX3-2 [2]): 10.6 upbm affinity estimate (log intensity, higher = more binding, comparable within an allelic series)

CCGAGTAC
binding signal (NKX3-2 [1]): 11.5 upbm affinity estimate (log intensity, higher = more binding, comparable within an allelic series)
binding signal (NKX3-2 [2]): 11.6 upbm affinity estimate (log intensity, higher = more binding, comparable within an allelic series)

CACGGGCA
binding signal (NKX3-2 [1]): 10.5 upbm affinity estimate (log intensity, higher = more binding, comparable within an allelic series)
binding signal (NKX3-2 [2]): 10.6 upbm affinity estimate (log intensity, higher = more binding, comparable within an allelic series)

ACTTACTG
binding signal (NKX3-2 [1]): 11.6 upbm affinity estimate (log intensity, higher = more binding, comparable within an allelic series)
binding signal (NKX3-2 [2]): 11.7 upbm affinity estimate (log intensity, higher = more binding, comparable within an allelic series)

ACGGCGGG
binding signal (NKX3-2 [1]): 10.4 upbm affinity estimate (log intensity, higher = more binding, comparable within an allelic series)
binding signal (NKX3-2 [2]): 10.4 upbm affinity estimate (log intensity, higher = more binding, comparable within an allelic series)

CGACCTAG
binding signal (NKX3-2 [1]): 10.6 upbm affinity estimate (log intensity, higher = more binding, comparable within an allelic series)
binding signal (NKX3-2 [2]): 10.6 upbm affinity estimate (log intensity, higher = more binding, comparable within an allelic series)

ACCACTTC
binding signal (NKX3-2 [1]): 12.8 upbm affinity estimate (log intensity, higher = more binding, comparable within an allelic series)
binding signal (NKX3-2 [2]): 12.8 upbm affinity estimate (log intensity, higher = more binding, comparable within an allelic series)

AAGTGCCA
binding signal (NKX3-2 [1]): 12.6 upbm affinity estimate (log intensity, higher = more binding, comparable within an allelic series)
binding signal (NKX3-2 [2]): 12.8 upbm affinity estimate (log intensity, higher = more binding, comparable within an allelic series)

CACGGACC
binding signal (NKX3-2 [1]): 10.6 upbm affinity estimate (log intensity, higher = more binding, comparable within an allelic series)
binding signal (NKX3-2 [2]): 10.6 upbm affinity estimate (log intensity, higher = more binding, comparable within an allelic series)

GTCACTTA
binding signal (NKX3-2 [1]): 12.5 upbm affinity estimate (log intensity, higher = more binding, comparable within an allelic series)
binding signal (NKX3-2 [2]): 12.6 upbm affinity estimate (log intensity, higher = more binding, comparable within an allelic series)

AACGCCGG
binding signal (NKX3-2 [1]): 10.6 upbm affinity estimate (log intensity, higher = more binding, comparable within an allelic series)
binding signal (NKX3-2 [2]): 10.6 upbm affinity estimate (log intensity, higher = more binding, comparable within an allelic series)

GACGGGAC
binding signal (NKX3-2 [1]): 10.5 upbm affinity estimate (log intensity, higher = more binding, comparable within an allelic series)
binding signal (NKX3-2 [2]): 10.5 upbm affinity estimate (log intensity, higher = more binding, comparable within an allelic series)

AAGAGTGG
binding signal (NKX3-2 [1]): 12.5 upbm affinity estimate (log intensity, higher = more binding, comparable within an allelic series)
binding signal (NKX3-2 [2]): 12.7 upbm affinity estimate (log intensity, higher = more binding, comparable within an allelic series)

ACGATCGA
binding signal (NKX3-2 [1]): 10.7 upbm affinity estimate (log intensity, higher = more binding, comparable within an allelic series)
binding signal (NKX3-2 [2]): 10.7 upbm affinity estimate (log intensity, higher = more binding, comparable within an allelic series)

ACCAACGC
binding signal (NKX3-2 [1]): 10.7 upbm affinity estimate (log intensity, higher = more binding, comparable within an allelic series)
binding signal (NKX3-2 [2]): 10.7 upbm affinity estimate (log intensity, higher = more binding, comparable within an allelic series)

CATTATGA
binding signal (HOXB6): 11 upbm affinity estimate (log intensity, higher = more binding, comparable within an allelic series)

AATTGACC
binding signal (NKX2-5): 10.6 upbm affinity estimate (log intensity, higher = more binding, comparable within an allelic series)

AAATACGA
binding signal (PRRX1): 11 upbm affinity estimate (log intensity, higher = more binding, comparable within an allelic series)

AATGTAAC
binding signal (PRRX1): 11.3 upbm affinity estimate (log intensity, higher = more binding, comparable within an allelic series)

ACAATTCT
binding signal (PRRX1): 10.5 upbm affinity estimate (log intensity, higher = more binding, comparable within an allelic series)

AATGTACA
binding signal (HOXB6): 10.3 upbm affinity estimate (log intensity, higher = more binding, comparable within an allelic series)

GAGATTAC
binding signal (CRX): 12.3 upbm affinity estimate (log intensity, higher = more binding, comparable within an allelic series)

GACACTAA
binding signal (HOXA2): 9.38 upbm affinity estimate (log intensity, higher = more binding, comparable within an allelic series)

ACATATCT
binding signal (HOXB6): 10 upbm affinity estimate (log intensity, higher = more binding, comparable within an allelic series)

GGCTATAA
binding signal (PRRX1): 11.4 upbm affinity estimate (log intensity, higher = more binding, comparable within an allelic series)

ATTTTTTA
binding signal (HOXB6): 10.4 upbm affinity estimate (log intensity, higher = more binding, comparable within an allelic series)

ATCATAAT
binding signal (HOXB6): 11.2 upbm affinity estimate (log intensity, higher = more binding, comparable within an allelic series)

ATTAGCGC
binding signal (HOXB6): 10.6 upbm affinity estimate (log intensity, higher = more binding, comparable within an allelic series)

CCATTAGA
binding signal (HOXA4): 10.6 upbm affinity estimate (log intensity, higher = more binding, comparable within an allelic series)

AAAAGAAT
binding signal (PRRX1): 11 upbm affinity estimate (log intensity, higher = more binding, comparable within an allelic series)

AAATACCA
binding signal (HOXA2): 9.01 upbm affinity estimate (log intensity, higher = more binding, comparable within an allelic series)

ATACCTAA
binding signal (PRRX1): 11.2 upbm affinity estimate (log intensity, higher = more binding, comparable within an allelic series)

AAATATTC
binding signal (PRRX1): 11.3 upbm affinity estimate (log intensity, higher = more binding, comparable within an allelic series)

AAGATTTA
binding signal (HOXB6): 10 upbm affinity estimate (log intensity, higher = more binding, comparable within an allelic series)

TGATGAAA
binding signal (PRRX1): 11.1 upbm affinity estimate (log intensity, higher = more binding, comparable within an allelic series)

TACTACGA
binding signal (HOXB6): 10.1 upbm affinity estimate (log intensity, higher = more binding, comparable within an allelic series)

AATATCAA
binding signal (PRRX1): 11.7 upbm affinity estimate (log intensity, higher = more binding, comparable within an allelic series)

CTATTTTA
binding signal (HOXB6): 10.5 upbm affinity estimate (log intensity, higher = more binding, comparable within an allelic series)

GCATAGTA
binding signal (HOXB6): 9.78 upbm affinity estimate (log intensity, higher = more binding, comparable within an allelic series)

GTCAACAA
binding signal (ALX1): 7.43 upbm affinity estimate (log intensity, higher = more binding, comparable within an allelic series)

GGAGAGTA
binding signal (NKX3-2 [2]): 11.6 upbm affinity estimate (log intensity, higher = more binding, comparable within an allelic series)

ATTGAATG
binding signal (PRRX1): 11.6 upbm affinity estimate (log intensity, higher = more binding, comparable within an allelic series)

GGTTAATA
binding signal (HOXB6): 10.9 upbm affinity estimate (log intensity, higher = more binding, comparable within an allelic series)

ATATACGA
binding signal (HOXB6): 9.93 upbm affinity estimate (log intensity, higher = more binding, comparable within an allelic series)

ATAATGTG
binding signal (HOXB6): 11.1 upbm affinity estimate (log intensity, higher = more binding, comparable within an allelic series)

TACATCAA
binding signal (PRRX1): 11.1 upbm affinity estimate (log intensity, higher = more binding, comparable within an allelic series)

ACAAATTG
binding signal (HOXB6): 10.4 upbm affinity estimate (log intensity, higher = more binding, comparable within an allelic series)

AGTATCTA
binding signal (HOXB6): 10.2 upbm affinity estimate (log intensity, higher = more binding, comparable within an allelic series)

ATGTAATC
binding signal (HOXB6): 10.5 upbm affinity estimate (log intensity, higher = more binding, comparable within an allelic series)

TGTAAACA
binding signal (HOXB6): 10 upbm affinity estimate (log intensity, higher = more binding, comparable within an allelic series)

AATCAGCA
binding signal (PRRX1): 12 upbm affinity estimate (log intensity, higher = more binding, comparable within an allelic series)

CGCATTAG
binding signal (CRX): 10.4 upbm affinity estimate (log intensity, higher = more binding, comparable within an allelic series)

CTATATTA
binding signal (ALX3): 8.73 upbm affinity estimate (log intensity, higher = more binding, comparable within an allelic series)

AAATAAAC
binding signal (HOXB6): 10.5 upbm affinity estimate (log intensity, higher = more binding, comparable within an allelic series)

CCCTCAAA
binding signal (NKX3-2 [2]): 11.6 upbm affinity estimate (log intensity, higher = more binding, comparable within an allelic series)
